Inconclusive results are not listed. Calls of active or inactive are those of the source. Calls come from the whole dose curve; as a rule, active = well fitted activation curve with a large enough effect in the repeat runs; inconclusive = weak or mixed curves; inactive = no such curve, though single readings can be large or run the other way.

This is an account of results in PubChem BioAssay (Tox21).
% is set by controls: 0 for no effect and ±100 for the full control effect.

This experiment is described as follows: qHTS assay to identify small molecule agonists of the estrogen related receptor (ERR) signaling pathway (AID 1224820). The conditions noted are these: ERR reporter cell line, luciferase agonist mode; series mostly up to 46.1 µM; activation: at the top concentration. The essentials:
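After 6 h plating (2,000 cells/well) and 18 h compound treatment at 37 C, ERR cells were lysed with One-Glo and luminescence read after 30 min at room temperature.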
For `COc1cc(OC)cc(-c2cc3cnc(N)nc3nc2NC(=O)NC(C)(C)C)c1`, the “activation” value was -68.3% (inactive).

On to `CCN(CC)CC#CCOC(=O)C(O)(c1ccccc1)C1CCCCC1` (stereo not drawn), for which the “activation” value is -30.4% (inactive).

As to `CN1CCCC1CCOC(C)(c1ccccc1)c1ccc(Cl)cc1` (stereo not drawn), the “activation” value is -33.3% (inactive).

`N#C/C(=C\c1ccc(-c2cc(Cl)ccc2Cl)o1)C(=O)Nc1cccc2ncccc12`: the “activation” value was -39.9% (inactive).

Take `NC(=NCc1ccccc1)NC(=O)c1nc(Cl)c(N)nc1N`: the “activation” value was -26.7% (inactive).

For `O=[N+]([O-])c1ccc2c(c1)S(=O)(=O)C=C2`, the “activation” value was -109% (inactive).

On to `O=C1Nc2ccc(I)cc2/C1=C/c1cc(Br)c(O)c(Br)c1`, for which the “activation” value was -60.9% (inactive).

`Nc1c(S(=O)(=O)O)cc(Nc2ccc(Nc3nc(Cl)nc(Nc4ccc(S(=O)(=O)O)cc4)n3)c(S(=O)(=O)O)c2)c2c1C(=O)c1ccccc1C2=O`: the “activation” value is -46.1% (inactive).

Regarding `CC(=O)/C=C1\C(=O)N(C)c2ccccc21`, the “activation” value is -44.4% (inactive).

As for `C[C@H](Cc1ccc(O)c(O)c1)[C@@H](C)Cc1ccc(O)c(O)c1`, the “activation” value is -83.2% (inactive).

Take `CCCCCCCCCCC(C)(C)C(=O)Nc1c(OC)cc(OC)cc1OC`: the “activation” value is -43.2% (inactive).

As for `C=CCc1cccc(/C=N/NC(=O)CN2CCN(Cc3ccccc3)CC2)c1O`, the “activation” value is -72% (inactive).

For `Cc1cccc(C2CN(C)CCc3c2cc(O)c(O)c3Cl)c1` (stereo not drawn), the “activation” value is -40.9% (inactive).

Consider `CN(C)S(=O)(=O)c1ccc2c(c1)/C(=C/c1cc3c([nH]1)CCCC3)C(=O)N2`, for which the “activation” value is -37.2% (inactive).

As to `Oc1ccc(/C=C/c2ccc(/C=C/c3ccc(O)cc3)c(Br)c2)cc1`, the “activation” value was -69.1% (inactive).

With `Nc1nc(N)c(N=O)c(OCC2CCCCC2)n1`, the “activation” value was -59.3% (inactive).

Turning to `Clc1ccc2c(c1)N=C(N1CCNCC1)c1ccccc1N2`, the “activation” value was -37.3% (inactive).

As to `Cc1cc(Cl)ccc1OCCCC(=O)NO`, the “activation” value is -41.6% (inactive).
